High-throughput results deposited in PubChem BioAssay by Sanford-Burnham Center for Chemical Genomics.
Artemis endo inh: Artemis (human) endonuclease inhibition | AID 686954 | recombinant Artemis, quenched FAM hairpin cleavage fluorescence | inhibition, % at 10 µM | 0.78% of 30,000 active;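 active = at 10 µM dose, at least 30% inhibition, measured as corrected fluorescence normalized to stimulator and neutral control wells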
Target sequence (Q96SD1 whole entry, looked up): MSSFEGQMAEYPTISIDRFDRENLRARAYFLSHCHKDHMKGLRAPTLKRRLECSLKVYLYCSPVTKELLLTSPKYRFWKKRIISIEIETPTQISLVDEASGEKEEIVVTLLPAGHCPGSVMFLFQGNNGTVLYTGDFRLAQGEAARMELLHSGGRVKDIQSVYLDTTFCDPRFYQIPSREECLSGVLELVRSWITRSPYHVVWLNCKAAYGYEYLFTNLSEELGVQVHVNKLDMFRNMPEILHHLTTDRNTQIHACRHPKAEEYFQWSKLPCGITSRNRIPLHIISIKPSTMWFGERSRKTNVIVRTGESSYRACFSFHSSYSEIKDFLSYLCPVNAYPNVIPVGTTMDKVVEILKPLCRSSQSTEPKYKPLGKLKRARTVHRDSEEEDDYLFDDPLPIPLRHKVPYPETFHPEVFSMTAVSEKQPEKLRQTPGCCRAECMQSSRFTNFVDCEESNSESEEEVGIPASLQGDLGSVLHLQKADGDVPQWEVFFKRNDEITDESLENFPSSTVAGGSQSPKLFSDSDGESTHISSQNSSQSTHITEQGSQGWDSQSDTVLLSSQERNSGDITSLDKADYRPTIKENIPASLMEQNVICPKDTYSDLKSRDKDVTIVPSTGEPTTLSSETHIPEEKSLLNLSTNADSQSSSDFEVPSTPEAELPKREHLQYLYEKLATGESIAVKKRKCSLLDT
Numbers without * were called inactive. The sample as a whole holds a higher share of hits than the screen did.

SMILES	Artemis endo inh
c1ccc(-c2ccc(C3=Nn4c(Cn5nnc6ccccc65)nnc4SC3)cc2)cc1	33*
COc1cccc(Nc2nc(NCCO)c3ccccc3n2)c1	-7
O=C(O)CC(C(=O)O)c1cn(Cc2ccccc2)c2ccccc12 (configuration not stated)	2
Brc1ccc(-c2cn3nc4c(nc3n2)CCCC4)cc1	31*
N#Cc1c(C(F)(F)F)cc(C2CC2)nc1N1CCCC1	2
Clc1ccc(Cn2cc(/C=N/n3cnnc3)c3ccccc32)cc1	3
Nc1ccc2oc(=O)c3ccccc3c2c1	3
O=C(OCC(=O)N1CCN(C(=O)c2ccco2)CC1)c1ccccc1OCc1ccc(Cl)cc1	0
O=C(Cc1ccc(Br)cc1)N1CCN(c2ccc(F)cc2)CC1	-2
CN(C)/N=C/c1c(O)ccc2ccccc12	-1
CCOC(=O)C1=C(O)/C(=C/c2ccc(-c3ccccc3C(=O)O)o2)SC1=Nc1ccc(OC)cc1	30*
COc1ccccc1-c1nnc(NC(=O)c2ccc(S(=O)(=O)N(C)C)cc2)o1	7
CCC(=O)n1nc(NCc2ccccc2OC)nc1NCc1ccccc1OC	-5
Cc1oc2c(c1C(=O)c1ccccc1)C(=O)C(=O)c1ccccc1-2	59*
Clc1ccc(-n2cccc2/C=N/n2cnnc2)cc1	-2
NC1=NS(=O)(=O)NC1c1cccc(Cl)c1 (configuration not stated)	-5
CCOC(=O)N1CCN(C(=O)c2ccc(N3C(=O)c4ccccc4C3=O)cc2)CC1	-7
Cc1ccc(N=Nc2c(=O)[nH]n3c(=O)cc(C)[nH]c23)cc1	12
COCc1cc(C)nc(OCC(=O)N/N=C\c2cc(C)n(-c3cccc(C(F)(F)F)c3)c2C)c1C#N	1
COCCCn1c(Cc2csc(Nc3ccc(F)cc3)n2)nnc1SCC(N)=O	0
Nc1ccc2c(c1)C(=O)C(=O)c1ccccc1-2	71*
Cc1cc(C)c(C(N)=O)c(Nc2cccc3ccccc23)n1	34*
COc1ccc2nc(-c3cccc(N)c3)[nH]c2c1	1
C=CCn1c(SCC(=O)c2cc(C)n(CCOC)c2C)nc2sc(C)c(C)c2c1=O	0
COc1cccc(/C=N\n2c(C)nnc2C)c1OC	-5
SMILES	Artemis endo inh
CC(=O)N(c1cccc(C)c1)C1SC(=O)N(c2ccccc2)C1=O (configuration not stated)	37*
Cc1cc(C)n(-c2nc3ccccc3c(=O)n2OCC(=O)Nc2c(C)cccc2C)n1	10
O=C(Nc1cccc2nsnc12)c1ccc(F)cc1	13
Cc1c(C(c2ccc([N+](=O)[O-])cc2)c2c(C)n(C)n(-c3ccccc3)c2=O)c(=O)n(-c2ccccc2)n1C	7
COc1ccccc1N/C(N)=N/c1nc(CSc2ccc(C)cc2)cc(=O)[nH]1	30*
COc1ccc(C)cc1NC(=O)CN(C)S(=O)(=O)c1cccs1	1
CCn1c(=O)c(C(=O)Nc2nc3ccccc3[nH]2)c(O)c2ccccc21	50*
COc1ccccc1CNC(=O)/C=C/c1cc2c(cc1Br)OCO2	-5
CCN1C=CC2=C(C#N)C(N)C(C#N)(C#N)C(c3ccccc3C(F)(F)F)C2C1 (configuration not stated)	-1
O=C(c1ccc2c3c(cccc13)C(=O)N(O)C2=O)N1CCCCC1	47*
COc1cc(C(=O)Nc2ccc(S(=O)(=O)Nc3cc(C)on3)cc2)cc(OC)c1OC	-7
Cc1cc(NC(=O)COC(=O)CCCOc2ccc(Cl)cc2C)no1	0
CCOC(=O)c1c(NC(=O)CSc2nnnn2-c2ccccc2)sc2c1CCC(C)C2 (configuration not stated)	-4
Nc1ccc2nc(-c3ccc(N)c(Cl)c3)[nH]c2c1	22
CC(C)CCn1c(N2CCN(c3cccc(Cl)c3)CC2)nc2c1c(=O)[nH]c(=O)n2C	27
COc1ccc(C(=O)NCCCn2ccnc2)cc1	-4
CCn1c(SCC(=O)Nc2oc(-c3ccccc3)c(-c3ccccc3)c2C#N)nnc1-c1ccco1	26
O=C(Cc1cn2ccsc2n1)OCc1ccccc1	-6
COc1cccc(-c2csc(NC(C)=O)n2)c1	-5
COC(=O)c1ccc(C(=O)OC)c(NC(=O)CSCc2ccccc2Br)c1	-2
O=C1c2cccc3c(O)ccc(c23)C(=O)N1Cc1ccccc1	-47
Cc1cc(C)n(-c2nc(C)nc(NCc3ccccc3)n2)n1	-2
Cc1ccc(-c2cc(C(F)F)n3ncc(C(=O)Nc4c(C)nn(Cc5c(Cl)cccc5Cl)c4C)c3n2)cc1	32*
Cc1cc(-c2csc(N)n2)c(C)n1C	32*
COc1ccc(C(=O)c2c(C(F)(F)F)oc3c2C(=O)c2ccccc2C3=O)cc1OC	36*
SMILES	Artemis endo inh
CN(C)/C=C(/C#N)C(=O)c1cccc(Oc2ccc(C(C)(C)C)cc2)c1	4
Cc1snc(S(=O)(=O)/C(C#N)=N/Nc2ccc(C(F)(F)F)cc2)c1C#N	16
O=C1Cc2ccccc2C(=O)N1Cc1ccccc1	25
O=c1c2ccccc2nc(N/N=C/c2c(O)ccc3ccccc23)n1O	61*
C#CCOC(=O)C(NC(=O)c1ccccc1)=C1CCCCC1	-10
CN(Cc1ccccc1)C(=O)[C@H]1CCC(=O)N1Cc1ccco1	0
N=c1c2c3c(sc2ncn1CCCO)CCCC3	-3
O=C(Cc1ccccc1)NC(Nc1cccc2ccccc12)C(Cl)(Cl)Cl (configuration not stated)	-1
Cc1cc(=O)n2[nH]c(-c3ccc(Cl)cc3)cc2n1	-1
CCOCc1nc(N)[nH]c(=O)c1Cc1ccc(OC(C)C)cc1	4
CCc1ccc(OCC(=O)N2CCN=C2c2ccccc2)cc1	6
Cc1[nH]n(-c2ccccc2)c(=O)c1C=Nc1cnc2ccccc2c1	0
CCN1CCCC1CNS(=O)(=O)c1ccc(C(=O)Nc2ccccc2)cc1 (configuration not stated)	2
CN1C(=O)/C(=C/c2ccccc2OCc2cccc(F)c2)NC1=S	-4
CCOC(=O)c1c(NC(=O)CSc2nnc3c(n2)[nH]c2ccccc23)sc2c1CCN(C)C2	42*
Cc1cc(N2C(=O)C(O)=C(C(=O)c3ccc(C)o3)C2c2cccs2)no1 (configuration not stated)	16
O=C(c1ccccc1-c1ccccc1)N1CCCC1	-11
CCN1CCc2c(sc(NC(=S)NC(=O)c3ccccc3)c2C#N)C1	1
CC(C)(C)Nc1nc(NN)nc(NC(C)(C)C)n1	43*
CCOC(=O)/C(C#N)=C\C1=C(N2CCCC2)CC(C)(CC)OC1 (configuration not stated)	8
CCOC(=O)c1c(NC(=O)C2c3ccccc3Oc3ccccc32)sc(C(=O)N(CC)CC)c1C	0
N#Cc1c(-c2cccs2)cc(C2CC2)nc1SCC(N)=O	0
CCOC(=O)c1ccc(NC2=CC(=O)C(=O)c3ccccc32)cc1	66*
CC(C)C(=O)N1CCC(CN=CC2=C(O)CC(C)(C)CC2=O)CC1	-9
O=C(CSCC(=O)NC1CC1)Nc1ccc2ccccc2c1	-11
SMILES	Artemis endo inh
CCCCN(CC)S(=O)(=O)c1ccc(C(=O)Nc2nnc(-c3ccccc3Cl)o2)cc1	10
O=C(Cn1nnc2ccccc21)C1CC1	3
CCC(=O)Nc1ccc2oc(-c3ccccc3Br)nc2c1	-3
Fc1ccccc1CSc1nc2ccccc2[nH]1	12
O=C1C2C3C=CC(C3=C(c3ccccc3)c3ccccc3)C2C(=O)N1Cc1ccccc1 (configuration not stated)	0
Cc1cc(-c2nnc3sc(-c4ccc(Cl)cc4Cl)nn23)n[nH]1	6
